This note sets out measurements from PubChem BioAssay (NCATS).

Molecules are shown by their SMILES.

The nature of the first assay: qHTS profiling for inhibitors of Plasmodium falciparum (DD2) proliferation (AID 743323). To be noted: lower = more inhibition; at 28.7 µM (top of the series) unless noted. The procedure, abridged: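 Parasite proliferation measured via DNA-dye fluorescence, as uninfected erythrocytes lack DNA. Cultures at 0.3% parasitemia and 2.5% hematocrit incubated 72 h with compound; signal scaled between vehicle and 0.29 uM artemisinin wells.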
As for `CCCCc1ccc(NS(=O)(=O)c2ccc(C)c(C(=O)N3CCN(c4cccc(C)c4C)CC3)c2)cc1`, the activity, percent of control amounted to 96.6%.

For `O=C(Nc1ccc(OC(F)(F)F)cc1)c1sccc1NCc1ccnc2ccccc12`, the activity, percent of control was determined as 75.1%.

`O=C1CN2Cc3c(ccc(Cl)c3Cl)N=C2N1` returned an activity, percent of control of 93.4%.

For the compound `Cc1c(C(=O)Nc2ccc(N3C[C@@H](C)O[C@@H](C)C3)nc2)cccc1-c1ccc(OC(F)(F)F)cc1`, the activity, percent of control was determined as 72.3%.

With `CC(C)C[C@@H](C(=O)N[C@H](C(=O)OC1CCCC1)c1ccccc1)[C@H](O)C(=O)NO`, the activity, percent of control worked out at 9.3%.

In turn, `CN(C)CCN(C)C(=O)c1ccc(NC(=O)Nc2ccc(-c3nc(N4CCOCC4)c4ccn(CC(F)(F)F)c4n3)cc2)cc1` registered an activity, percent of control of 0.114%.

`CCc1cc(-c2n[nH]c(C)c2-c2ccc3c(c2)OCCO3)c(O)cc1O`: the activity, percent of control is 90.4%.

Compound `CC(=O)NCCC(=O)N[C@@H](CCC(N)=O)C(=O)N[C@@H](CO)C(=O)N[C@@H](CCC(N)=O)C(=O)N[C@@H](CCC(N)=O)C(=O)N[C@H](C(=O)N[C@@H](Cc1ccccc1)C(=O)N[C@]1(C)CCCCCCC=CCCC[C@@](C)(C(=O)N[C@@H](CCC(N)=O)C(=O)N[C@@H](CC(N)=O)C(N)=O)NC(=O)[C@H](CC(C)C)NC(=O)[C@H](CC(C)C)NC(=O)[C@@H](CCCNC(=N)N)NC(=O)[C@H](Cc2c[nH]c3ccccc23)NC(=O)[C@H](CC(C)C)NC(=O)[C@H](CC(N)=O)NC1=O)[C@H](C)O` yielded an activity, percent of control of 68.3%.

As for `CCOC(=O)[C@@H](N)CCC(=O)N[C@@H](CSCc1ccccc1)C(=O)N[C@@H](C(=O)OCC)c1ccccc1`, the activity, percent of control stood at 92%.

Take `C[C@@H](O[C@H]1OCCN(Cc2n[nH]c(=O)[nH]2)[C@@H]1c1ccc(F)cc1)c1cc(C(F)(F)F)cc(C(F)(F)F)c1`: the activity, percent of control is 26.1%.

`CC(O)=C(C#N)C(=O)Nc1ccc(C(F)(F)F)cc1` registered an activity, percent of control of 95.5%.

Compound `Cc1csc(-c2nnc(Nc3ccc(Oc4ncccc4-c4ccnc(N)n4)cc3)c3ccccc23)c1` gave an activity, percent of control of 85.6%.

The nature of another assay: qHTS profiling for inhibitors of Plasmodium falciparum (HB3) proliferation (AID 743324).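 Further: 100% = DMSO vehicle wells and 0% = artemisinin-treated control wells.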 To be noted: Plasmodium falciparum HB3 blood-stage proliferation; at 28.7 µM (top of the series) unless noted. The method, boiled down: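 SYBR Green fluorescence (485 ex/535 em) of lysed cultures, incubated overnight at room temperature in the dark, quantifies parasite DNA. Infected erythrocytes at 0.3% parasitemia and 2.5% hematocrit were exposed 72 h; values normalized to DMSO and 0.29 uM artemisinin controls.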
A general note: Quantitative high-throughput screening tests each substance at several concentrations.
Regarding `CCCCc1ccc(NS(=O)(=O)c2ccc(C)c(C(=O)N3CCN(c4cccc(C)c4C)CC3)c2)cc1`, the remaining proliferation (% of control), lower = more inhibition stood at 92.7%.

For the compound `O=C(Nc1ccc(OC(F)(F)F)cc1)c1sccc1NCc1ccnc2ccccc12`, the remaining proliferation (% of control), lower = more inhibition amounted to 58.1%.

As for `O=C1CN2Cc3c(ccc(Cl)c3Cl)N=C2N1`, the remaining proliferation (% of control), lower = more inhibition was 46.3%.

In the case of `Cc1c(C(=O)Nc2ccc(N3C[C@@H](C)O[C@@H](C)C3)nc2)cccc1-c1ccc(OC(F)(F)F)cc1`, the remaining proliferation (% of control), lower = more inhibition was found to be 55.5%.

`CC(C)C[C@@H](C(=O)N[C@H](C(=O)OC1CCCC1)c1ccccc1)[C@H](O)C(=O)NO`: the remaining proliferation (% of control), lower = more inhibition was found to be 11%.

On to `CN(C)CCN(C)C(=O)c1ccc(NC(=O)Nc2ccc(-c3nc(N4CCOCC4)c4ccn(CC(F)(F)F)c4n3)cc2)cc1`, for which the remaining proliferation (% of control), lower = more inhibition was -1%.

With `CCc1cc(-c2n[nH]c(C)c2-c2ccc3c(c2)OCCO3)c(O)cc1O`, the remaining proliferation (% of control), lower = more inhibition stood at 74.6%.

On to `CC(=O)NCCC(=O)N[C@@H](CCC(N)=O)C(=O)N[C@@H](CO)C(=O)N[C@@H](CCC(N)=O)C(=O)N[C@@H](CCC(N)=O)C(=O)N[C@H](C(=O)N[C@@H](Cc1ccccc1)C(=O)N[C@]1(C)CCCCCCC=CCCC[C@@](C)(C(=O)N[C@@H](CCC(N)=O)C(=O)N[C@@H](CC(N)=O)C(N)=O)NC(=O)[C@H](CC(C)C)NC(=O)[C@H](CC(C)C)NC(=O)[C@@H](CCCNC(=N)N)NC(=O)[C@H](Cc2c[nH]c3ccccc23)NC(=O)[C@H](CC(C)C)NC(=O)[C@H](CC(N)=O)NC1=O)[C@H](C)O`, for which the remaining proliferation (% of control), lower = more inhibition was 66.8%.

Take `CCOC(=O)[C@@H](N)CCC(=O)N[C@@H](CSCc1ccccc1)C(=O)N[C@@H](C(=O)OCC)c1ccccc1`: the remaining proliferation (% of control), lower = more inhibition was 64.9%.

On to `C[C@@H](O[C@H]1OCCN(Cc2n[nH]c(=O)[nH]2)[C@@H]1c1ccc(F)cc1)c1cc(C(F)(F)F)cc(C(F)(F)F)c1`, for which the remaining proliferation (% of control), lower = more inhibition came to 9.06%.

As to `CC(O)=C(C#N)C(=O)Nc1ccc(C(F)(F)F)cc1`, the remaining proliferation (% of control), lower = more inhibition was 98.9%.

Turning to `Cc1csc(-c2nnc(Nc3ccc(Oc4ncccc4-c4ccnc(N)n4)cc3)c3ccccc23)c1`, the remaining proliferation (% of control), lower = more inhibition amounted to 51.2%.

The nature of another assay: qHTS profiling of the MIPE4 collection as inhibitors of Plasmodium falciparum (3D7) proliferation (AID 743344). Particulars: P. falciparum 3D7 in erythrocytes, SYBR Green DNA fluorescence, 72 h; at 28.5 µM (top of the series) unless noted. The procedure, abridged:
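Parasite DNA was quantified by SYBR Green I fluorescence (ex 485, em 535 nm) after overnight lysis in saponin/Triton buffer at room temperature. Cultures at 0.3% parasitemia and 2.5% hematocrit were first exposed to compound for 72 h at 37 C; signals were normalised to artemisinin (0.29 uM) and vehicle wells.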
As for `CCCCc1ccc(NS(=O)(=O)c2ccc(C)c(C(=O)N3CCN(c4cccc(C)c4C)CC3)c2)cc1`, the parasite growth, % of DMSO control is 232%.

On to `Cc1cccc2c1CC[C@H](CN1CCC(c3c(Cl)cccc3Cl)CC1)C[C@@H]2O`, for which the parasite growth, % of DMSO control came to 8.94%.

The compound `CC[C@]1(O)C[C@H]2CN(CCC3=c4ccccc4=N[C]3[C@@](C(=O)OC)(c3cc4c(cc3OC)N(C)[C@H]3[C@@](O)(C(N)=O)[C@H](O)[C@]5(CC)C=CCN6CC[C@]43[C@@H]65)C2)C1` registered a parasite growth, % of DMSO control of 18.7%.

On to `O=c1[nH]c(=O)n([C@H]2C[C@@H](O)[C@@H](CO)O2)cc1I`, for which the parasite growth, % of DMSO control was 85%.

With `Cc1nc(NC(=O)N2CCC[C@@H]2C(N)=O)sc1-c1csc(C(C)(C)C)n1`, the parasite growth, % of DMSO control is 16.4%.

The compound `O=C(Nc1ccc(OC(F)(F)F)cc1)c1sccc1NCc1ccnc2ccccc12` came in with a parasite growth, % of DMSO control of 57%.

`O=C1CN2Cc3c(ccc(Cl)c3Cl)N=C2N1` displayed a parasite growth, % of DMSO control of 82.8%.

`Cc1c(C(=O)Nc2ccc(N3C[C@@H](C)O[C@@H](C)C3)nc2)cccc1-c1ccc(OC(F)(F)F)cc1` yielded a parasite growth, % of DMSO control of 54.5%.

`CN(C)CCN(C)C(=O)c1ccc(NC(=O)Nc2ccc(-c3nc(N4CCOCC4)c4ccn(CC(F)(F)F)c4n3)cc2)cc1` came in with a parasite growth, % of DMSO control of 5.47%.

In the case of `CC(=O)OCC(=O)[C@@]1(O)CC[C@H]2[C@@H]3CCC4=CC(=O)C=C[C@]4(C)[C@@H]3[C@@H](O)C[C@@]21C`, the parasite growth, % of DMSO control came out at 77.8%.

`CCOC(=O)c1c(CSc2ccccc2)n(C)c2cc(Br)c(O)c(CN(C)C)c12` gave a parasite growth, % of DMSO control of 8.99%.

`CCc1cc(-c2n[nH]c(C)c2-c2ccc3c(c2)OCCO3)c(O)cc1O` had a parasite growth, % of DMSO control of 49.4%.

`CC[C@H]1OC(=O)[C@H](C)[C@@H](O[C@H]2C[C@@](C)(OC)[C@@H](O)[C@H](C)O2)[C@H](C)[C@@H](O[C@@H]2O[C@H](C)C[C@H](N(C)C)[C@H]2O)[C@](C)(O)C[C@H](C)C(=NOCOCCOC)[C@H](C)[C@@H](O)[C@]1(C)O`: the parasite growth, % of DMSO control is 53.1%.

`COc1ccc(CCC(=O)Nc2nc3ccc(Cl)cc3s2)cc1OC` had a parasite growth, % of DMSO control of 22.3%.

`COc1ccc(Cn2ccc3ccc(C(=O)NO)cc32)cc1` returned a parasite growth, % of DMSO control of 4.8%.

`O=C(O)CCC=CCC[C@@H]1[C@H](N2CCCCC2)[C@@H](O)C[C@@H]1OCc1ccc(-c2ccccc2)cc1` registered a parasite growth, % of DMSO control of 67.9%.

Compound `O=C(CO)N1CCC(c2[nH]nc(-c3ccc(Cl)cc3)c2-c2ccncn2)CC1` had a parasite growth, % of DMSO control of 25.8%.

`O=C(Nc1ncc(SCCN2CCCC2)s1)[C@]1(c2ccc(S(=O)(=O)C3CC3)cc2)C[C@@H]1C1CCCCC1` had a parasite growth, % of DMSO control of 6.74%.

Regarding `CCOC(=O)[C@@H](N)CCC(=O)N[C@@H](CSCc1ccccc1)C(=O)N[C@@H](C(=O)OCC)c1ccccc1`, the parasite growth, % of DMSO control came to 89.7%.

`N#CC(=C1Nc2ccccc2S1)c1ccnc(OCc2ccc(CN3CCOCC3)cc2)n1`: the parasite growth, % of DMSO control is 14.1%.

Take `C[C@]12CCC3=C4CCC(=O)C=C4CC[C@@H]3[C@H]1CC[C@@]2(O)CC#N`: the parasite growth, % of DMSO control amounted to 92.8%.

As for `Cc1ccc(S(=O)(=O)Nc2nc3ccccc3nc2Nc2ccc3nsnc3c2)cc1`, the parasite growth, % of DMSO control was 25.4% [at 9.64 µM].

As to `CC1=C(CC(=O)O)c2cc(F)ccc2C1=Cc1ccc(S(C)=O)cc1` (stereo unspecified), the parasite growth, % of DMSO control came to 79.1%.

Regarding `O=c1[nH]nc(OCCCc2ccc(Cl)cc2)c(NCc2cccnc2)c1Br`, the parasite growth, % of DMSO control is 6.4%.

Turning to `COc1cc2c(cc1Cc1cccc(Cl)c1F)c(=O)c(C(=O)O)cn2[C@H](CO)C(C)C`, the parasite growth, % of DMSO control stood at 7.9%.

In the case of `CC(C)C[C@@H](N)[C@H](O)C(=O)N[C@H](C(=O)N[C@H](C(=O)N[C@@H](CC(=O)O)C(=O)O)C(C)C)C(C)C`, the parasite growth, % of DMSO control worked out at 102%.

`C=C1[C@H](n2cnc3c(=O)[nH]c(N)nc32)C[C@H](O)[C@H]1CO` came in with a parasite growth, % of DMSO control of 53.5%.

For the compound `C[C@@H](O[C@H]1OCCN(Cc2n[nH]c(=O)[nH]2)[C@@H]1c1ccc(F)cc1)c1cc(C(F)(F)F)cc(C(F)(F)F)c1`, the parasite growth, % of DMSO control amounted to 26.5%.

On to `CC(O)=C(C#N)C(=O)Nc1ccc(C(F)(F)F)cc1`, for which the parasite growth, % of DMSO control is 63.7%.

For `CCC(=O)NCC[C@@H]1CCc2ccc3c(c21)CCO3`, the parasite growth, % of DMSO control was determined as 98.2%.

With `O[C@@H](COc1cccc2ncccc12)CN1CCN(C2c3ccccc3[C@@H]3[C@H](c4ccccc42)C3(F)F)CC1` (stereo partly specified), the parasite growth, % of DMSO control was 47.1%.

`Cc1csc(-c2nnc(Nc3ccc(Oc4ncccc4-c4ccnc(N)n4)cc3)c3ccccc23)c1` registered a parasite growth, % of DMSO control of 38.3%.
